Experimental data from ChEMBL document CHEMBL1961873, “Compounds: GSK PKIS; Assays: Nanosyn kinase panel” (2012).

Legend:
[1] = molecular target: Protein kinase C gamma type (Homo sapiens) (UniProt P05129); details: at 1 µM;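 also: each value is an averaged percent inhibition of the enzyme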
[2] = molecular target: T1, Protein kinase C iota type (Homo sapiens) (UniProt P41743); details: at 0.1 µM
T1 sequence (whole entry): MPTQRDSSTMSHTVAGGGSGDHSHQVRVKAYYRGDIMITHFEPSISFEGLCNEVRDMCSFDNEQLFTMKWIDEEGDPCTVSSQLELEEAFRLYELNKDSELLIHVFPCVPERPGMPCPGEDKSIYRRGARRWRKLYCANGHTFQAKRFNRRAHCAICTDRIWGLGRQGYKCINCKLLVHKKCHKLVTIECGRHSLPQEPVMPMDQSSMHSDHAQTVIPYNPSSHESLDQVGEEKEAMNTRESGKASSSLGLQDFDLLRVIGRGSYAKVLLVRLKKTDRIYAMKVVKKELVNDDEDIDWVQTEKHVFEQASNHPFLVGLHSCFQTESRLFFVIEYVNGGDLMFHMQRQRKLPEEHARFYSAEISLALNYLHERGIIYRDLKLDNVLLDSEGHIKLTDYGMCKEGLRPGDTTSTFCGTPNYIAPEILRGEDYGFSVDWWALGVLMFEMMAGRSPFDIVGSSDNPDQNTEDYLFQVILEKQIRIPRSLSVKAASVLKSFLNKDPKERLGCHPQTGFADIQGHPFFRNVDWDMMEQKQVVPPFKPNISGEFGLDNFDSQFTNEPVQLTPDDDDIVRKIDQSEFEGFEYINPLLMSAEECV

[3] = molecular target: T1, Protein kinase C iota type (Homo sapiens); details: at 1 µM
[4] = molecular target: Protein kinase C theta type (Homo sapiens) (UniProt Q04759); details: at 0.1 µM
[5] = molecular target: Protein kinase C theta type (Homo sapiens) (UniProt Q04759); details: at 1 µM
[6] = molecular target: Protein kinase C beta type (Homo sapiens) (UniProt P05771); details: at 0.1 µM
[7] = molecular target: Protein kinase C beta type (Homo sapiens) (UniProt P05771); details: at 1 µM
[8] = molecular target: T2, Serine/threonine-protein kinase D1 (Homo sapiens) (UniProt Q15139); details: at 0.1 µM
T2 sequence (whole entry): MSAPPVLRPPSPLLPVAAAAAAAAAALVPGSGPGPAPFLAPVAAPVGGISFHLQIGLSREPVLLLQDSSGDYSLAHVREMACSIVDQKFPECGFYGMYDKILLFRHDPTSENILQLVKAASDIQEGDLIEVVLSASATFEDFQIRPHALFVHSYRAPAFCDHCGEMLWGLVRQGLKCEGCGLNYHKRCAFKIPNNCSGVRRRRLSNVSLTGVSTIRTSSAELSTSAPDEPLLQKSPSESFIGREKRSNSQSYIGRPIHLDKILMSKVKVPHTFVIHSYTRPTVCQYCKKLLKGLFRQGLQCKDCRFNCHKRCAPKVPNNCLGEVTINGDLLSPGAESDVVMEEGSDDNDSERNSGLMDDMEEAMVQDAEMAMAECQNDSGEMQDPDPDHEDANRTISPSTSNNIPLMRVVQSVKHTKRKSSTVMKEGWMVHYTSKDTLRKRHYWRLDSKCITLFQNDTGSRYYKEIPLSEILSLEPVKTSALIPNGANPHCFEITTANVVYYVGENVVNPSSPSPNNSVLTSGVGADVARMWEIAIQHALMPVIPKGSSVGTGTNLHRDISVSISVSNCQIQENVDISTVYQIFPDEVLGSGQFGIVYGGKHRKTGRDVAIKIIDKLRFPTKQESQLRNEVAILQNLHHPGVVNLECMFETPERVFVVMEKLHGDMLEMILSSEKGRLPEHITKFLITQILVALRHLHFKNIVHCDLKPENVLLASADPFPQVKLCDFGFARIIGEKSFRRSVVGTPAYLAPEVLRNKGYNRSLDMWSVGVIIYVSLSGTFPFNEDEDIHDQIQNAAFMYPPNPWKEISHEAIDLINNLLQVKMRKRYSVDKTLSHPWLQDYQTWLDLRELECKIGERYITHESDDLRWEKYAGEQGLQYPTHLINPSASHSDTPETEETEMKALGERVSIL

[9] = molecular target: T2, Serine/threonine-protein kinase D1 (Homo sapiens); details: at 1 µM
[10] = molecular target: T3, Serine/threonine-protein kinase D2 (Homo sapiens) (UniProt Q9BZL6); details: at 0.1 µM
T3 sequence (whole entry): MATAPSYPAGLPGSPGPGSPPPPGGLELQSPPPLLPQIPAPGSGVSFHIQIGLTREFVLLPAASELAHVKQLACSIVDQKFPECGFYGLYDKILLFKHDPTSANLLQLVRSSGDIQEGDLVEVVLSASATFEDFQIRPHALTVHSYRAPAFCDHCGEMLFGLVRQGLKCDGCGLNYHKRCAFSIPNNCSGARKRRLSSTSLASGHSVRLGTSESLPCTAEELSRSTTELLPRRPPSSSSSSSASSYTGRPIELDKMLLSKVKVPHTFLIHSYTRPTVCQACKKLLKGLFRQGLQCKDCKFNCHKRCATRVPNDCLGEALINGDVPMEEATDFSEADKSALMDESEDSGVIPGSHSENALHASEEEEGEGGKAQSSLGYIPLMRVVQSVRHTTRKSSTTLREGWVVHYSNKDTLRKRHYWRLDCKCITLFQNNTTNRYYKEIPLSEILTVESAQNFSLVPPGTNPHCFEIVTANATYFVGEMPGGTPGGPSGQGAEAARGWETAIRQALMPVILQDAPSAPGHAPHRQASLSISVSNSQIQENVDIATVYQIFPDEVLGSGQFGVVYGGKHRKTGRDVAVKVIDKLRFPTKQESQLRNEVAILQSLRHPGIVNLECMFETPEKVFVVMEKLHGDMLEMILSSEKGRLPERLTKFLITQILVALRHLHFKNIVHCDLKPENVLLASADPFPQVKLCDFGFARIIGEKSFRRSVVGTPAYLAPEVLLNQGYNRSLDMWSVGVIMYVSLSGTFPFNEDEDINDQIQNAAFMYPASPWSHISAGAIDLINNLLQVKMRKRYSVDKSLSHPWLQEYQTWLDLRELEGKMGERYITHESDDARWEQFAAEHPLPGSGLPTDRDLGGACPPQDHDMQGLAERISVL

[11] = molecular target: T3, Serine/threonine-protein kinase D2 (Homo sapiens); details: at 1 µM
[12] = molecular target: T4, Serine/threonine-protein kinase D3 (Homo sapiens) (UniProt O94806); details: at 0.1 µM
T4 sequence (whole entry): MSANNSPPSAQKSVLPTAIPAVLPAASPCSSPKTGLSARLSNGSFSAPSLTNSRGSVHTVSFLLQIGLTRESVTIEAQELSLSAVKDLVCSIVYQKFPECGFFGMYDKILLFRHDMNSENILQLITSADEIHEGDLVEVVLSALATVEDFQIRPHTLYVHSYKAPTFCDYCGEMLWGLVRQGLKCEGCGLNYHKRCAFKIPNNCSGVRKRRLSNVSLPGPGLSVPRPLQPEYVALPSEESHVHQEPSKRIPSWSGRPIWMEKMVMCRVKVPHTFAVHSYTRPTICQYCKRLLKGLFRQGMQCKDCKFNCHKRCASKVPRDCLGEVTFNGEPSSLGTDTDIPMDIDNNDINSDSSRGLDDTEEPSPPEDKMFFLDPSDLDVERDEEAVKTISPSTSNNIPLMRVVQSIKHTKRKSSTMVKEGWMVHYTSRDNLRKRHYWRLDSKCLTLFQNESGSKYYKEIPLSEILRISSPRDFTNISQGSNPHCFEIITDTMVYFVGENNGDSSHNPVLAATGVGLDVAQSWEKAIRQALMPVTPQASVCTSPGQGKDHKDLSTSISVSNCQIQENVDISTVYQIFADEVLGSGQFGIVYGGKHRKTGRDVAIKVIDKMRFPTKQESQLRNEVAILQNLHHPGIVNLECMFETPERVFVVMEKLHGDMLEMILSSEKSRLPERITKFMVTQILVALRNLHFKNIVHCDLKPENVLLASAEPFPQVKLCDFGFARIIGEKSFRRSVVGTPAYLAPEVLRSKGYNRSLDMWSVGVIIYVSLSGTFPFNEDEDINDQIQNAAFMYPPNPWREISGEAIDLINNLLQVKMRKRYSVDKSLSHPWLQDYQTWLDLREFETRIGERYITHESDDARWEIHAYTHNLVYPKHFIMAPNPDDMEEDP

[13] = molecular target: T4, Serine/threonine-protein kinase D3 (Homo sapiens); details: at 1 µM
[14] = molecular target: T5, cGMP-dependent protein kinase 1 (Homo sapiens) (UniProt Q13976); details: at 0.1 µM
T5 sequence (whole entry): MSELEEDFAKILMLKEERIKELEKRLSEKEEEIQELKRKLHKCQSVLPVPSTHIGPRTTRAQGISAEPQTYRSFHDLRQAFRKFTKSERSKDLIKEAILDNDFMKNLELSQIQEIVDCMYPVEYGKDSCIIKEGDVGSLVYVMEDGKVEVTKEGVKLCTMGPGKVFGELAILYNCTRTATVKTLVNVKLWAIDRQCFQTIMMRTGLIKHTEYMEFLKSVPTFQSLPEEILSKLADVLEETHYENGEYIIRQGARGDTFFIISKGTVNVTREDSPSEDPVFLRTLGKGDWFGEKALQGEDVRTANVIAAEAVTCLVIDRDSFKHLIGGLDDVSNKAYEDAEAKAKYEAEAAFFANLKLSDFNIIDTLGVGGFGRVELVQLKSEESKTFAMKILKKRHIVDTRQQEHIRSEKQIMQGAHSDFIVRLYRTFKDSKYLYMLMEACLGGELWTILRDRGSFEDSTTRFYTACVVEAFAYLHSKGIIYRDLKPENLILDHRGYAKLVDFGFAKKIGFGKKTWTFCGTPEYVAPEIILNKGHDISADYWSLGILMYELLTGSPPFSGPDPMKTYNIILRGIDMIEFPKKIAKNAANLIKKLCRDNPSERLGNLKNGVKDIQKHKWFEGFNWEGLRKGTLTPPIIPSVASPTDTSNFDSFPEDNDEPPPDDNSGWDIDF

[15] = molecular target: T5, cGMP-dependent protein kinase 1 (Homo sapiens); details: at 1 µM
[16] = molecular target: T6, cGMP-dependent protein kinase 2 (Homo sapiens) (UniProt Q13237); details: at 0.1 µM
T6 sequence (whole entry): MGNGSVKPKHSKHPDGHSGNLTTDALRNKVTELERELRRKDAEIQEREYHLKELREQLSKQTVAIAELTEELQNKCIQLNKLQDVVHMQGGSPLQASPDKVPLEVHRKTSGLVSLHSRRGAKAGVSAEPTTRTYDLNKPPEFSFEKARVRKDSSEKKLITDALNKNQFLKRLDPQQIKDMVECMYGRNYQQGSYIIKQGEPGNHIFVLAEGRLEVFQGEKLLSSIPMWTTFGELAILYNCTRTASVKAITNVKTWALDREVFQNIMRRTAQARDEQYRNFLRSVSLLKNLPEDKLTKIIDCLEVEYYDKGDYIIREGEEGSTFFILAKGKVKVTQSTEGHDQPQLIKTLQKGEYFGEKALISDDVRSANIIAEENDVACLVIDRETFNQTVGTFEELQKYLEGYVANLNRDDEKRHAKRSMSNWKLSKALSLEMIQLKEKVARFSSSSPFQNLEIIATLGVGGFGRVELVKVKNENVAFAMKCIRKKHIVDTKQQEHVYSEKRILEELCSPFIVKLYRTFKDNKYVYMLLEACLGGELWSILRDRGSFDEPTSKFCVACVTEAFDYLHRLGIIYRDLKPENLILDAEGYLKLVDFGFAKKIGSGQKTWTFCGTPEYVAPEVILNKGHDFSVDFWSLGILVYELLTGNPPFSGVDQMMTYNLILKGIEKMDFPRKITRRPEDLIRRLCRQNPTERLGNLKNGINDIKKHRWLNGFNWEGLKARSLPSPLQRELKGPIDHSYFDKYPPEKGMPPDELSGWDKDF

[17] = molecular target: T6, cGMP-dependent protein kinase 2 (Homo sapiens); details: at 1 µM
[18] = molecular target: T7, cAMP-dependent protein kinase catalytic subunit PRKX (Homo sapiens) (UniProt P51817); details: at 0.1 µM
T7 sequence (whole entry): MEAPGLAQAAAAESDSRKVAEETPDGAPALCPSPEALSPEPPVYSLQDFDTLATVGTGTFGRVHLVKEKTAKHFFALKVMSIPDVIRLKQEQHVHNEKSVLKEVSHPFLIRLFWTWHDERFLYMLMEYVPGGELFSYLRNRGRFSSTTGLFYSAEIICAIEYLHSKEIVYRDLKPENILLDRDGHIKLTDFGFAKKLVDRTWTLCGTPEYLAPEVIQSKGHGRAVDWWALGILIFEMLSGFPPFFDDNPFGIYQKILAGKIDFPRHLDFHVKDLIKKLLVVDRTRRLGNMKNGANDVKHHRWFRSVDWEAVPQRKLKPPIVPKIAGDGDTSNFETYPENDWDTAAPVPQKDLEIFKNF

[19] = molecular target: T7, cAMP-dependent protein kinase catalytic subunit PRKX (Homo sapiens); details: at 1 µM
[20] = molecular target: Rho-associated protein kinase 1 (Homo sapiens) (UniProt Q13464); details: at 0.1 µM;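 also: values are mean percent inhibition of ROCK1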
Sequence of Rho-associated protein kinase 1 (Homo sapiens) (Q13464 2-1354 limits assumed): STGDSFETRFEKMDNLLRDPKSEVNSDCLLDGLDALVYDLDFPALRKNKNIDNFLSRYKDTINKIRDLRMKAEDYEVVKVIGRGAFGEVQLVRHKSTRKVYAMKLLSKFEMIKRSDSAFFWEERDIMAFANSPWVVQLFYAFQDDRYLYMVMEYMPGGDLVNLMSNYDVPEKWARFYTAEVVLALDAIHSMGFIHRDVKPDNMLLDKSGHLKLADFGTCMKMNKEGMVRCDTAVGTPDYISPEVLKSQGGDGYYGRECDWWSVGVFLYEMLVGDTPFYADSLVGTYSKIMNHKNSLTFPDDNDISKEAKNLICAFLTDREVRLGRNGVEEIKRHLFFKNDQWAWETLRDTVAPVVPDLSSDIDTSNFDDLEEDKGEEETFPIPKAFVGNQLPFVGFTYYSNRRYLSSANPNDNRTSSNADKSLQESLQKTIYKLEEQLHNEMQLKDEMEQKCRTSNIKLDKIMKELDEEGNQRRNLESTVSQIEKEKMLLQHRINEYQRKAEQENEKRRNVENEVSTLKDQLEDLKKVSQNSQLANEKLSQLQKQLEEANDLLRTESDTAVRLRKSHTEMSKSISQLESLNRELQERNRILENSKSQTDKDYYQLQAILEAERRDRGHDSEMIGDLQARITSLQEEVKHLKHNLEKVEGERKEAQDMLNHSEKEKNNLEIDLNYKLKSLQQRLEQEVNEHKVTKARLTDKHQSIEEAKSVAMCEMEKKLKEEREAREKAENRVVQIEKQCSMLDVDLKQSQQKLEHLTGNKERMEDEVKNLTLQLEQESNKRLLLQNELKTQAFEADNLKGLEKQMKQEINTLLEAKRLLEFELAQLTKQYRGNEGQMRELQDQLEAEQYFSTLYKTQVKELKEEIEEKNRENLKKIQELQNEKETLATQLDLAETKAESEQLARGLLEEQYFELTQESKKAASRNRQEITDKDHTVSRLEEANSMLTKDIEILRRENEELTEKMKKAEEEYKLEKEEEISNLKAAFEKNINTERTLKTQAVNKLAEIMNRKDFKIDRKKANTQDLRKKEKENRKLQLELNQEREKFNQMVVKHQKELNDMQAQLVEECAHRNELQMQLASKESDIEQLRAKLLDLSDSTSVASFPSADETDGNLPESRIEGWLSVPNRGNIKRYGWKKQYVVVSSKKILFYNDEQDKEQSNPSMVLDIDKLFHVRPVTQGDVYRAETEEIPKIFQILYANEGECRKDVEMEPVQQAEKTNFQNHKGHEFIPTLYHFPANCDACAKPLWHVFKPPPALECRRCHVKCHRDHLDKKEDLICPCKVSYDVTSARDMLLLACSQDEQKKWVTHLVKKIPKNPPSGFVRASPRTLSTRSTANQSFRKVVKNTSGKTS

Sequence of Protein kinase C beta type (Homo sapiens) (P05771 2-671 limits assumed): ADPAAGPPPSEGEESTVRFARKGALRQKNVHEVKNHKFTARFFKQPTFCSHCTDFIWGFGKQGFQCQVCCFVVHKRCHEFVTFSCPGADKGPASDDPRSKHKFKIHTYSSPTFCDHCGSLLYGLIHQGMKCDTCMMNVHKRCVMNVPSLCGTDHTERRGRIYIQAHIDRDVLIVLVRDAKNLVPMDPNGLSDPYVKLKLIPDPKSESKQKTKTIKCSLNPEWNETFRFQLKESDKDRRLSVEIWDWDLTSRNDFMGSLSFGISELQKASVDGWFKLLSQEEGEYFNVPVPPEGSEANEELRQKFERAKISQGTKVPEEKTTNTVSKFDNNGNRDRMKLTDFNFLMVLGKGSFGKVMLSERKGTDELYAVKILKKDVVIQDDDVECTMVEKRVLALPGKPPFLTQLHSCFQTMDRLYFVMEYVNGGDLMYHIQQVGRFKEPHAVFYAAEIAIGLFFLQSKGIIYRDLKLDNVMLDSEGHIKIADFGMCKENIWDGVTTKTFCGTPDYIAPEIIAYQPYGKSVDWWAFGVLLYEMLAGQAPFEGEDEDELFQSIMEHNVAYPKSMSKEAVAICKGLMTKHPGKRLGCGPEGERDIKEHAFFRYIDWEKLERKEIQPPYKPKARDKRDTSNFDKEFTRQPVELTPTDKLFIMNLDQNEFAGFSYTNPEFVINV
Sequence of Protein kinase C theta type (Homo sapiens) (Q04759 whole entry, looked up): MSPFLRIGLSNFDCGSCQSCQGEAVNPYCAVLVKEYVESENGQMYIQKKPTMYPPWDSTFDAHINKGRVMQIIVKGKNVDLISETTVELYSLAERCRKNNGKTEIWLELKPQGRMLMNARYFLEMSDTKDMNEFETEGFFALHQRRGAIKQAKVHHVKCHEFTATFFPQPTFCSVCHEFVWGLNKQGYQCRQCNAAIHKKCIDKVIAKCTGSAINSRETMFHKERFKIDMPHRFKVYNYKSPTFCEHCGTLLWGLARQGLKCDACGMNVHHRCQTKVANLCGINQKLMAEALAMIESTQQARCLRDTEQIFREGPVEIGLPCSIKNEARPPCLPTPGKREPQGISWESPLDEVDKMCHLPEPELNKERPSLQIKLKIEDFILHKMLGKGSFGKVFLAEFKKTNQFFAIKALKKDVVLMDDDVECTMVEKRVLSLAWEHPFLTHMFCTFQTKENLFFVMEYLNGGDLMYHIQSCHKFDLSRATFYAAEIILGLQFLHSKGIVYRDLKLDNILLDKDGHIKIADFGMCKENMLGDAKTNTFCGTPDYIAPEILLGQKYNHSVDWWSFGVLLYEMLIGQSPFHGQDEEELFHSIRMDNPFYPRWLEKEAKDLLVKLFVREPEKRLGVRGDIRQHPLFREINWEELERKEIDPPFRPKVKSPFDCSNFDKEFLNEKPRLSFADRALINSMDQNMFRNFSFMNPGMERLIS

| Compound | inhibition [1] | inhibition [2] | inhibition [3] | inhibition [4] | inhibition [5] | inhibition [6] | inhibition [7] | inhibition [8] | inhibition [9] | inhibition [10] | inhibition [11] | inhibition [12] | inhibition [13] | inhibition [14] | inhibition [15] | inhibition [16] | inhibition [17] | inhibition [18] | inhibition [19] | inhibition [20] |
| --- | --- | --- | --- | --- | --- | --- | --- | --- | --- | --- | --- | --- | --- | --- | --- | --- | --- | --- | --- | --- |
| Cc1ccc(Nc2ccnc(Nc3cccc(C(N)=O)c3)n2)cc1O | 16.4% | 1.56% | -0.31% | 0.93% | 2.94% | 1.81% | 8.28% | -0.94% | 12.1% | -0.15% | 10.1% | -0.05% | 9.43% | 1.11% | 3.77% | 2.93% | 7.68% | 1.82% | 2.66% | 0.56% |
| NS(=O)(=O)c1cccc(-c2cc3ccncc3cc2OCc2ccccc2)c1 | 4.07% | 2.51% | 3.39% | 2.29% | 1.87% | 2.02% | 2.23% | 4.25% | 7.09% | 5.29% | 5.47% | 6.19% | 6.3% | 3.6% | 4.53% | 2.72% | 5.57% | 1.93% | 0.54% | 0.94% |
| CCn1c(-c2nonc2N)nc2c(C#CC(C)(C)O)nc(OCCNC)cc21 | 8.19% | 0.89% | 1.21% | 15.7% | 61.1% | 1.53% | 10.8% | 4.31% | 12.9% | 4.9% | 7.32% | 4.82% | 9.81% | 9.59% | 44.8% | 39.3% | 70.9% | 21.5% | 65.9% | 3.08% |
